Results filed as inconclusive are left out. Values without a mark were called inactive. Calls of active or inactive are those of the source. The call rests on the fitted dose curve; in most records, active means well fitted inhibition curve with a large enough effect in the repeat runs; inconclusive means weak or mixed curves; inactive means no such curve, though single readings can be large or run the other way.
On the % scale 0 is the no-effect control and ±100 the full control effect; potency means the concentration at half of the fitted maximal effect.

Sequence of Cytochrome P450 2C19 (Homo sapiens) (P33261 whole entry, looked up): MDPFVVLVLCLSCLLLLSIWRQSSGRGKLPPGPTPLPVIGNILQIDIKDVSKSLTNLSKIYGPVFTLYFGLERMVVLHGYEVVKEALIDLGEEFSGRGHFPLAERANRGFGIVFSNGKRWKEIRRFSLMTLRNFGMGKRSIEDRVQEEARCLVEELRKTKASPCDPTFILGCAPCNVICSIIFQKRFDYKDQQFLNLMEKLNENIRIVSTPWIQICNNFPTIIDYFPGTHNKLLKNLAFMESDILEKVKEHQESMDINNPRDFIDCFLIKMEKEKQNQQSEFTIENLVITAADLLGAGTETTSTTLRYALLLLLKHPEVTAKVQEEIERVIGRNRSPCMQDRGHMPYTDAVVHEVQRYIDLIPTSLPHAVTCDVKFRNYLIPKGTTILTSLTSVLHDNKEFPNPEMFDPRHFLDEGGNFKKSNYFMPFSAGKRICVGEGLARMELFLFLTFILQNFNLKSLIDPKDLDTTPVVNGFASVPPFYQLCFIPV

This experiment addresses Cytochrome P450 2C19 (Homo sapiens) (UniProt P33261). Description: Cytochrome P450 Family 2 Subfamily C Member 19 (CYP2C19) small molecule antagonists: luciferase reporter qHTS assay (AID 1671197). Further: nearly all actives have a fitted effect of over 65% in size. The conditions noted are these: P450-Glo CYP2C19 enzyme, luciferin luminescence, 1 h; series mostly up to 52.9 µM; activity change, negative = inhibition: at the top concentration. The source says: National Center for Advancing Translational Sciences [NCATS]
U.S. Environmental Protection Agency [EPA]
National Institutes of Environmental Health Sciences [NIEHS]
National Toxicology Program [NTP]
U.S. Food and Drug Administration [FDA]
Cytochrome P450 (CYP) enzymes are membrane-bound hemeproteins that play a key role in metabolism of drugs and xenobiotics. Evaluation of the effect of chemicals on CYP isozymes is useful to minimize the adverse drug reactions and toxicities in drug development process. Tox21 chemicals were tested for their effect on CYP enzyme activities by using P450-Glo (TM) screening systems (Promega Corporation, Madison, WI). These systems provide a luminescent method containing proluciferin substrates and are converted to luciferin products by CYP isozymes. The luciferin products formed are detected with a luciferin detection reagent, and the amount of light produced is proportional to CYP activity. P450-Glo (TM) CYP2C19 screening system (Catalog. No. V9880) was used to detect the compounds that interfere in CYP2C19 activity. The positive control compound used for CYP2C19 assay is ketoconazole (Sigma-Aldrich, St. Louis, MO).
Tox21 Assay Protocol Summary:
Two ul of enzyme-substrate mix was dispensed into medium binding white/solid 1536-well plates (Greiner Bio-One North America Inc., Monroe, NC) using a BioRaptr Flying Reagent Dispenser (FRD, Beckman Coulter, Brea, CA). Compounds dissolved in DMSO and positive control (ketoconazole) were transferred to the assay plates at 23 nl using a Pintool station (Wako, San Diego, CA). The assay plates were incubated at room temperature for 10 min. Then 2 ul of NADPH regeneration solution was added to each well of the assay plates using an FRD and incubated at 37C for 1 h. The reaction was stopped by adding 4 ul of detection reagent using an FRD and after 20 min incubation at room temperature the luminescence signal was measured using a ViewLux plate reader (Perkin Elmer, Shelton, CT). Data were expressed as relative luminescence units.
In general terms: In a reporter assay the amount or activity of a reporter protein is the signal.
Consider `c1cc(N(CC2CO2)CC2CO2)ccc1Cc1ccc(N(CC2CO2)CC2CO2)cc1` (stereo not given), for which the Potency is 63.3 µM (active).
Same read-out and setting: to `Oc1cccc(Nc2ccccc2)c1` belongs 13.2 µM (active).
On to `CC(C)(C)C(=O)C(=O)O`, for which the “activity change, negative = inhibition” value is -7.21% [at 115 µM].
With `CCOC(=O)/C=C/C(=O)OCC`, the “activity change, negative = inhibition” value was 9.33% [at 115 µM].
Consider `COc1cc(Nc2c(C#N)cnc3cc(OCCCN4CCN(C)CC4)c(OC)cc23)c(Cl)cc1Cl`, for which the “activity change, negative = inhibition” value was 7.2%.
Regarding `C=C1c2cccc(O)c2C(O)=C2C(=O)[C@]3(O)C(O)=C(C(N)=O)C(=O)[C@@H](N(C)C)[C@@H]3[C@@H](O)[C@H]12`, the “activity change, negative = inhibition” value is 25.5%.
For `N#CCCN(CCO)CCO`, the “activity change, negative = inhibition” value was 13.2% [at 115 µM].
On to `CCCCN(CCN(CCCC)C(=O)N1CCOCC1)C(=O)N1CCOCC1`, for which the “activity change, negative = inhibition” value is 10.3%.
As to `Clc1ccc(Nc2nnc(Cc3ccncc3)c3ccccc23)cc1`, the Potency was 2.19 µM (active).
On to `CCCCCCCCC(CCCCCC)C(=O)O` (stereo not given), for which the Potency is 35.6 µM (active).
For `COc1ccccc1N1CCN(CCCCNC(=O)c2ccc(-c3ccc(C(C)=O)cc3)cc2)CC1`, the “activity change, negative = inhibition” value was 2.79%.
Regarding `CC(=O)NC1(c2cccc(F)c2)CCN(CC[C@@]2(c3ccc(Cl)c(Cl)c3)CN(c3ccccc3)C(=O)CO2)CC1`, the Potency was 6.34 µM (active).
In the case of `Cc1cc2c(OCC(CNC(C)(C)C)OC(=O)c3ccccc3)cccc2[nH]1` (stereo not given), the Potency is 38.9 µM (active).
As for `C=C/C(C)=C/C/C=C(\C)CCC=C(C)C`, the Potency was 31.7 µM (active).
With `CN1CCCC(CC2c3ccccc3Sc3ccccc32)C1` (stereo not given), the Potency is 7.76 µM (active).
Still for that read-out and setting: for `CCOC(=O)c1ccc(I)cc1` the value was 80.4 µM (active).
As for `Cc1ccc(OC(=O)c2ccccc2O)cc1`, the “activity change, negative = inhibition” value is -13.8% [at 115 µM].
For the compound `C[C@@H](O[C@H]1OCCN(Cc2n[nH]c(=O)[nH]2)[C@H]1c1ccc(F)cc1)c1cc(C(F)(F)F)cc(C(F)(F)F)c1`, the Potency was 15.5 µM (active).
Consider `C[C@@H]1CC(=O)NN=C1c1ccc(NN=C(C#N)C#N)cc1`, for which the Potency was 17.4 µM (active).
Regarding `CCCCCCCC/C=C\CCCCCCCCO`, the “activity change, negative = inhibition” value was -1.2% [at 115 µM].
`NC1[C@H]2CN(c3nc4c(cc3F)c(=O)c(C(=O)O)cn4-c3ccc(F)cc3F)C[C@@H]12` (stereo not given in full): the “activity change, negative = inhibition” value was -4.15%.
Turning to `C=C(C)C(=O)OCCOCCOC(=O)C(=C)C`, the Potency was 8.94 µM (active).
As for `CCCCCCCCCI`, the “activity change, negative = inhibition” value is -25.1% [at 115 µM].
As to `C[C@]12CC[C@@H]3c4ccc(O)cc4CC[C@H]3[C@@H]1CC[C@@H]2OC(=O)CCC1CCCC1`, the Potency is 14.2 µM (active).
Take `CC(=O)c1cc2ccccc2s1`: the “activity change, negative = inhibition” value is -3.84%.
Regarding `CC1=C(CC=O)C(C)(C)CCC1`, the “activity change, negative = inhibition” value was -2.65% [at 115 µM].
As to `O=[N+]([O-])c1ccc(Nc2ccc(Nc3ccccc3)c(S(=O)(=O)O)c2)c([N+](=O)[O-])c1`, the “activity change, negative = inhibition” value was 14.5% [at 115 µM].
With `O=C1c2ccccc2C(=O)C1(O)O`, the Potency was 71.4 µM (active).
As for `COc1ccccc1Oc1c(NS(=O)(=O)c2ccc(C(C)(C)C)cc2)nc(-c2ncccn2)nc1OCCO`, the “activity change, negative = inhibition” value was 42.7%.
`Cc1cc(C)c(N)cc1C`: the Potency is 7.94 µM (active).
With `CN1C(=O)N(c2ccccc2Br)Cc2cnc(Nc3ccc4c(c3)OCC(CO)O4)nc21` (stereo not given), the Potency is 7.1 µM (active).
Consider `CCOC(=O)[C@H](CCc1ccccc1)N[C@@H](C)C(=O)N(CC(=O)O)C1Cc2ccccc2C1`, for which the Potency is 6.92 µM (active).
Consider `Cc1cc(O)c(C)c(C)c1O`, for which the “activity change, negative = inhibition” value was 0.552%.
As to `C[C@H]1C[C@H](O)c2ccsc2S1(=O)=O`, the “activity change, negative = inhibition” value was 14.5%.
Take `O=C(Nc1cccc2c(=O)cc(-c3nn[nH]n3)oc12)c1ccc(OCCCCc2ccccc2)cc1`: the “activity change, negative = inhibition” value was 8.66%.
With `CCCCN(CCCC)C(C(N)=O)c1ccc(OC)cc1` (stereo not given), the Potency was 15.5 µM (active).
Take `COc1cc(C(=O)NC2CCN(C)CC2)ccc1Nc1ncc2c(n1)N(C1CCCC1)CC(F)(F)C(=O)N2C`: the Potency is 51.7 µM (active).
On to `COc1ncnc(NS(=O)(=O)c2ccc(N)cc2)c1OC`, for which the “activity change, negative = inhibition” value was 7.21%.
Turning to `C/C=C/C=C/C=O`, the “activity change, negative = inhibition” value was -26.1% [at 115 µM].
In the case of `CCOc1cccc(-n2cc(C(=O)N3CCN(c4cc(C(=O)O)c5ccccc5c4)CC3)nc2-c2ccc(C)cc2)c1`, the Potency was 53.8 µM (active).
